The panel holds about 79,000 compounds, 15% with a hit somewhere; the sample as a whole holds those more often. Unmarked numbers belong to inactive results. Calls of active or inactive are those of the source. Cut-off read from the data, not from the text of the source: active = growth inhibition above about 70%; inactive = the rest.
Assay: NCI Yeast Anticancer Drug Screen. Data for the mlh1 rad18 strain (AID 175)
Conditions: S. cerevisiae mlh1 rad18 strain growth inhibition, active compounds read high
Experimental: Growth inhibition of yeast strains with defined genetic alterations is measured as a screen for potential anti-cancer activity. Selected strains with alterations in DNA damage repair or cell cycle control were exposed to compounds and growth inhibition was measured relative to vehicle treated controls. The strain used in this assay is mlh1 rad18

[1] = at 5.0 µM (retest, dose inferred, filed as 0.5)
[2] = at 50.0 µM (retest, dose inferred, filed as 5.0)

Compound | growth inhibition [1] | growth inhibition [2] | growth inhibition (at 50.0 µM)
CCC(=NCCCCCCN=C(CC)c1cc(C)cc([N+](=O)[O-])c1O)c1cc(C)cc([N+](=O)[O-])c1O.[Fe] | 11% | 63% | 80.8% (active)
O=C(N/C(=C\c1cc(Cl)ccc1Cl)c1nc2ccc(Cl)cc2[nH]1)c1ccccc1 | 14% | 81% (active) | 96.5% (active)
O=C(O)c1ccc([N+](=O)[O-])cc1.[Ag] | 99% (active) | 99% (active) | 99.2% (active)
Cc1ccc2c(c1C)-c1c(ccc(C)c1C)C(=O)C2=O | 75% (active) | 99% (active) | 99.5% (active)
NC1OC(COC(=O)c2ccccc2)C(O)C(OC(=O)c2ccccc2)C1OC(=O)c1ccccc1 (configuration not stated) | 4% | 97% (active) | 95.8% (active)
CC(=O)OCCC1=CCC2CC1C2(C)C (configuration not stated) | -3% | 3% | -10.7%
COc1ccc2c(Cc3ccc(Cl)cc3)cncc2c1O | 21% | 96% (active) | 99.1% (active)
c1ccc(CCNCc2ccco2)nc1 | -7% | -3% | 7.7%
CC(=O)O/C=C1\c2ccccc2CCC1c1ccc2ccccc2c1 (configuration not stated) | 9% | 9% | -0.15%
CN(C)N=Nc1c(-c2ccccc2)n[nH]c1-c1ccccc1 | 99% (active) | 100% (active) | 99.5% (active)
COc1ccccc1/C=C1\NC(=S)N(/C=C2\C(=O)Oc3ccccc3C2=O)C1=O | 9% | 50% | 85.9% (active)
CCC[CH2][Sn]([CH2]CCC)([O]C(=O)c1cccc(F)c1F)[O]C(=O)c1cccc(F)c1F | 67% | 67% | 86.4% (active)
CCCCCCCCCCCCCCCCCC[N+]1(C)CCC[N+](C)(CCCCCCCCCCCCCCCCCC)CC1 (configuration not stated) | 2% | 24% | 84% (active)
Fc1ccc(CSC(=S)Nc2ccc(F)cc2)cc1 | -3% | 19% | 78.7% (active)
